The full ranking holds about 1,300 sequences; the median of “log fluorescence intensity” is about 8.3, and the highest 2% start at about 12. This is one part of a sample in which the highest values are shown more often than they occur.
Each sequence was assayed against T1, ETS1 (Homo sapiens, UniProt P14921 1-441) (assay: custom PBM; custom protein-binding microarray; buffer, salt, pH and temperature not stated; high values mean tight binding). Details: dsDNA, one strand shown.
T1 sequence: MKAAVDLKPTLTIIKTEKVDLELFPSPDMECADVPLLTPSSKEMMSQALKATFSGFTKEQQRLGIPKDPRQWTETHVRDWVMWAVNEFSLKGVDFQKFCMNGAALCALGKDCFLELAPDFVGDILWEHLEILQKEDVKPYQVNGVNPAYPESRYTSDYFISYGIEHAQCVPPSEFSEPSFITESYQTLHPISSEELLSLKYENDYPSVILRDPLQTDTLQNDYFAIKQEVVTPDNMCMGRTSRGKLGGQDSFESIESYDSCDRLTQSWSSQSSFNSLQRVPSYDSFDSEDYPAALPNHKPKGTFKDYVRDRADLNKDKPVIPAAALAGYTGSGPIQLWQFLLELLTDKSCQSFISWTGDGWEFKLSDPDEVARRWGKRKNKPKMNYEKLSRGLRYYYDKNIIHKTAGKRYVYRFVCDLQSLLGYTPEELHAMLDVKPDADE

In order of falling binding signal:
1. GGAAAAAGGCCCCGGGTAACACCGGAAGTGGGCTTAGTCTTGATTCGCTTGACGCTGCTG  12.6 log fluorescence intensity
2. GGAAAAAGGCCCGGGGTAACACCGGAAGTGGGCTTAGTCTTGATTCGCTTGACGCTGCTG  12.5 log fluorescence intensity
3. GGAAAAAGGCCCAGGGTAACACCGGAAGTGGGCTAAGTCTTGATTCGCTTGACGCTGCTG  12.1 log fluorescence intensity
4. GGAAAAAGGCCCAGGGTAACACCGGAAGTGGGCTTCGTCTTGATTCGCTTGACGCTGCTG  12.1 log fluorescence intensity
5. GAAAAAAGGCCCAGGGTAACACCGGAAGTGGGCTTAGTCTTGATTCGCTTGACGCTGCTG  12.1 log fluorescence intensity
6. GGAAAAAGGCCCAGGGTAACACCGGAAGTGGGCTTTGTCTTGATTCGCTTGACGCTGCTG  12.1 log fluorescence intensity
7. GGAAAAAGGCCCTGGGTAACACCGGAAGTGGGCTTAGTCTTGATTCGCTTGACGCTGCTG  12 log fluorescence intensity
8. GGAAAAAGGCCCAGGGTAACACCGGAAGTGGGCTTAGTCTTGATTCGCTTGACGCTGCTG  12 log fluorescence intensity
9. GGAAAAAGGCCCAGGGTAACACCGGAAGTGGGCTCAGTCTTGATTCGCTTGACGCTGCTG  12 log fluorescence intensity
10. GGAAAAAGGCCCAGGGTAACACCGGAAGTGGGCATAGTCTTGATTCGCTTGACGCTGCTG  12 log fluorescence intensity
11. CGGAAGTGTCGTAACCGTCGGATATCCGGTTCTTCTGTCTTGATTCGCTTGACGCTGCTG  11.9 log fluorescence intensity
12. GGAAAAAGGCCCAGGGTAACACCGGAAGTGGGCTGAGTCTTGATTCGCTTGACGCTGCTG  11.9 log fluorescence intensity
13. GGAAAAAGGCCCAGGGTAACACCGGAAGTGGGCTTGGTCTTGATTCGCTTGACGCTGCTG  11.8 log fluorescence intensity
14. CTGAAGTGTCGTAAACGTCGGATATCCGGTTCTTCTGTCTTGATTCGCTTGACGCTGCTG  11.8 log fluorescence intensity
15. GGAAAAAGGCCCAGGGTAACACCGGAAATGGGCTTAGTCTTGATTCGCTTGACGCTGCTG  11.5 log fluorescence intensity
16. GGAAAAAGGCCCAGGGTAACACCGGATGTGGGCTTAGTCTTGATTCGCTTGACGCTGCTG  11 log fluorescence intensity
17. GCTTCTGCGGTGCATACCCCACCGGATGTGACCCCGGTCTTGATTCGCTTGACGCTGCTG  10.3 log fluorescence intensity
18. GCTGCTGCGGTGCATACCCCACCGGATGTGACCCGGGTCTTGATTCGCTTGACGCTGCTG  10.2 log fluorescence intensity
19. GCTGCTGCGGTGCATACCCCACCGGATGTGACCCCAGTCTTGATTCGCTTGACGCTGCTG  10.1 log fluorescence intensity
20. GCTGCTGCGGTGCATACCCCACCGGATGTGACCCTGGTCTTGATTCGCTTGACGCTGCTG  10.1 log fluorescence intensity
21. GCTGCTGCGGTGCATACCTCACCGGATGTGACCCCGGTCTTGATTCGCTTGACGCTGCTG  9.97 log fluorescence intensity
22. GGAAAAAGGCCCAGGGTAACACCGGAACTGGGCTTAGTCTTGATTCGCTTGACGCTGCTG  9.07 log fluorescence intensity
23. TAAAGGAAAGACGGTTGTGGTAGTTCCGGGTATTAAGTCTTGATTCGCTTGACGCTGCTG  8.77 log fluorescence intensity
24. TAAAGGGAAGACGGTAGTGGTAGTTCCGGGTATTAAGTCTTGATTCGCTTGACGCTGCTG  8.7 log fluorescence intensity
25. GCTGCTGCGGTGCATACCCCACCGGACGTGACCCCGGTCTTGATTCGCTTGACGCTGCTG  8.55 log fluorescence intensity
26. CGGAAGTGTCGTAAACGTCGGATATCAGGTTCTTCTGTCTTGATTCGCTTGACGCTGCTG  8.51 log fluorescence intensity
27. TAAAGGGAAGACGATTGTGGTAGTTCCGGGTATTAAGTCTTGATTCGCTTGACGCTGCTG  8.5 log fluorescence intensity
28. TCCGCCTACCAGCTCCACCCACTTCAGGCCTTGTAGGTCTTGATTCGCTTGACGCTGCTG  8.47 log fluorescence intensity
29. TAAAGGGAAGAAGGTTGTGGTAGTTCCGGGTATTAAGTCTTGATTCGCTTGACGCTGCTG  8.45 log fluorescence intensity
30. TAAAGGGAAGACGCTTGTGGTAGTTCCGGGTATTAAGTCTTGATTCGCTTGACGCTGCTG  8.41 log fluorescence intensity
31. CAGCATCGGACTTCTTCCCTGAAGCAATTGATAACCGTCTTGATTCGCTTGACGCTGCTG  8.4 log fluorescence intensity
32. TCCGGCTACCAGCTCCACTCACTTCAGGCCTTGTAGGTCTTGATTCGCTTGACGCTGCTG  8.4 log fluorescence intensity
33. TAAAGGGAAGACGGTTGTGGGAGTTCCGGGTATTAAGTCTTGATTCGCTTGACGCTGCTG  8.37 log fluorescence intensity
34. GGAAAAAGGCCCAGGGTAACACCTGAAGTGGGCTTAGTCTTGATTCGCTTGACGCTGCTG  8.36 log fluorescence intensity
35. GTGTATAGGATCCCATCCAACACACGTGTTAAAATGGTCTTGATTCGCTTGACGCTGCTG  8.35 log fluorescence intensity
36. GGAAAAAGGCCCAGGGTAACACCGTAAGTGGGCTTAGTCTTGATTCGCTTGACGCTGCTG  8.34 log fluorescence intensity
37. CTGGGACTTGAACCAACTCTGCCACGTGGGTCGTTTGTCTTGATTCGCTTGACGCTGCTG  8.34 log fluorescence intensity
38. GTGTATAGGAACCCATCCAACACACGTGTTAAAATGGTCTTGATTCGCTTGACGCTGCTG  8.33 log fluorescence intensity
39. TGTCGGGTAAGGGAATGTAGATCACGTGACTGAAAAGTCTTGATTCGCTTGACGCTGCTG  8.33 log fluorescence intensity
40. GTGTATAGGGTCCCATCCAACACACGTGTTAAAATGGTCTTGATTCGCTTGACGCTGCTG  8.3 log fluorescence intensity

Reference: article PMC6602471
